Records with an inconclusive call do not appear. The source made the active and inactive calls.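 The calls were made as follows, unless noted: active = normalized viability below 100% at a tested concentration; inactive = the rest.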
Tests used:
[1] = growth inhibition of DIPG glioma cells, dose response, cell-based, SU-DIPG-XVII, MIPE5.0, CellTiter-Glo, qHTS (AID 1347060; cut-off not given, nearly all actives have AC50 up to about 26 µM;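 as to AC50: cells exposed to compound for 48 hours before viability readout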); conditions: SU-DIPG-XVII viability, CellTiter-Glo ATP luminescence
[2] = growth inhibition of DIPG glioma cells, dose response, cell-based, JHH-DIPG-1, MIPE4.0, CellTiter-Glo, qHTS (AID 1347062; cut-off not given, nearly all actives have AC50 up to about 27 µM;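 also: cells exposed to compound for two days before readout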); conditions: JHH-DIPG-1 viability, CellTiter-Glo ATP luminescence
[3] = growth inhibition of DIPG glioma cells, dose response, cell-based, SU-DIPG-IV, MIPE4.0, CellTiter-Glo, qHTS (AID 1347063; cut-off not given, nearly all actives have AC50 up to about 30 µM;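 also: compound exposure lasted 48 hours before the viability readout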); conditions: SU-DIPG-IV viability, CellTiter-Glo ATP luminescence
[4] = viability loss in pontine glioma line – cell-based, SU-DIPG-XXV, MIPE5.0, CellTiter-Glo, qHTS, dose response (AID 1347065; cut-off not given, nearly all actives have AC50 up to about 26 µM;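 also: cells exposed to compound for 48 hours before ATP readout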); conditions: CellTiter-Glo ATP luminescence
[5] = sensitizers of A549 cells to miR-34 induction, primary screen, imaging, A549 dox-inducible miR-34, nuclei and caspase counts (AID 1347080;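 active = compounds whose cell count with miR-34 switched on is under 0.7 times the count with it off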); conditions: A549 miR-34 inducible, Hoechst nuclei count, 48 h
[6] = survival rescue of mitochondrial mutant cells in low glucose, primary screen, MELAS cybrids, Rieske KO mouse fibroblasts, CellTiter-Glo (AID 1508586;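 active = mean z-score across replicates of 1.96 or higher in either the MELAS or the Rieske mutant cell line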;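 also: z relative to plate mean and SD of compound and empty wells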)
[7] = LFS_MB_P medulloblastoma growth inhibition, cell-based, chromothripsis tumors, cisplatin or BGB combos (AID 1671449; in the data active = inhibition above about 80%;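 also: cells exposed for 96 hours; 0% = vehicle DMSO and 100% = killing by high DMSO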); conditions: LFS_MB_P medulloblastoma cells
[8] = HDN33 neuroblastoma growth inhibition, cell-based, chromothripsis tumors, cisplatin or BGB combos (AID 1671450; in the data active = inhibition above about 80%;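 also: cells exposed to compound for four days; 0% = vehicle DMSO and 100% = cell killing by high DMSO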); conditions: HDN33 neuroblastoma cells, stronger effect = higher value
[9] = ICB984 medulloblastoma cell growth inhibition, synergistic combos for chromothripsis tumors, cisplatin or BGB combos (AID 1671451; call rule not given here;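 also: cells exposed for 96 hours before readout; 0% = vehicle DMSO and 100% = killing by high DMSO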); conditions: ICB984 medulloblastoma cells, drug combinations, stronger effect = higher value
[10] = HTB85 osteosarcoma cell growth inhibition, synergistic combos for chromothripsis tumors, BGB or cisplatin IC20 combos (AID 1671453; in the data active = inhibition above about 80%;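 also: cells exposed for 96 hours before readout; 0% = vehicle DMSO and 100% = high DMSO killing control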); conditions: HTB85 osteosarcoma cells, drug combinations, stronger effect = higher value
[11] = MDA-MB-436 breast carcinoma cell growth inhibition, synergistic combos for chromothripsis tumors, BGB or cisplatin combos (AID 1671458; call rule not given here;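 also: cells exposed for 96 hours; 0% = vehicle DMSO and 100% = killing by high DMSO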); conditions: MDA-MB-436 breast carcinoma growth inhibition, drug combinations, stronger effect = higher value
[12] = growth inhibition of BT084 medulloblastoma cells, cell-based, ICGC_MB145, cisplatin and BGB IC40 combos (AID 1671461; in the data active = inhibition above about 80%;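 also: cells exposed to drugs for 96 hours; 0% = vehicle DMSO and 100% = high DMSO full killing control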); conditions: drug combinations, stronger effect = higher value
[13] = growth inhibition of RCMB18 medulloblastoma cells, cell-based, cisplatin and BGB IC40 combos (AID 1671462; in the data active = inhibition above about 80%;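 also: cells exposed to compound for four days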); conditions: stronger effect = higher value
[14] = growth inhibition of CRL1545 osteosarcoma cells, cell-based, cisplatin and BGB IC20 combos (AID 1671464; in the data active = inhibition above about 80%;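 also: cells exposed to compound for 96 hours before readout; 0% = vehicle DMSO and 100% = high DMSO killing control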); conditions: stronger effect = higher value
[15] = SU-DIPG-VI glioma cell viability, MIPE4.0 library, CellTiter-Glo luminescence, qHTS (AID 1347066; cut-off not given, nearly all actives have AC50 up to about 30 µM;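 also: cells exposed to compound for 48 hours before readout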); conditions: CellTiter-Glo ATP luminescence
[16] = JHH-DIPG-1 glioma cell viability, MIPE5.0 library, CellTiter-Glo luminescence, qHTS (AID 1347067; cut-off not given, nearly all actives have AC50 up to about 26 µM;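 also: cells exposed to compound for 48 hours before readout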); conditions: JHH-DIPG-1 glioma viability, CellTiter-Glo ATP luminescence
[17] = SU-DIPG-XXV glioma cell viability, MIPE5.0 library, qHTS (AID 1347068; cut-off not given, nearly all actives have IC50 up to about 30 µM;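 as to IC50: cells exposed to compound for 48 hours before viability readout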)
[18] = growth inhibition of DIPG glioma cells, dose response, cell-based, SU-DIPG-XIII, MIPE5.0, CellTiter-Glo, qHTS (AID 1347064; cut-off not given, nearly all actives have AC50 up to about 23 µM); conditions: SU-DIPG-XIII viability, CellTiter-Glo ATP luminescence
[19] = ovarian cancer cell viability with rucaparib, profiling panel, oncology-focused library, rucaparib conditional (AID 1508598); conditions: patient-derived ovarian cancer cells, CellTiter-Glo viability, 144 h, stronger effect = lower value
[20] = stronger effect = lower value, cell number ratio, induced over uninduced
[21] = measured here: relative caspase fold change +Dox/-Dox
[22] = measured here: total cells with miR-34 induction, stronger effect = lower value
[23] = measured here: total cells without miR-34 induction
[24] = MELAS cybrid survival, CellTiter-Glo 48 h, stronger effect = higher value
[25] = Rieske KO mouse fibroblast survival, CellTiter-Glo 72 h
[26] = measured here: with BGB IC20 combination, at 0.5 µM
[27] = measured here: with cisplatin IC20 combination, at 0.5 µM

CN(C)CCN1C(=O)c2cccc3cc(N)cc(c23)C1=O
AC50 [1]: 20.9 µM (active)
AC50 [2]: 23.5 µM (active)
AC50 [3]: 18.7 µM (active)
AC50 [4]: 18.6 µM (active)
fold change [5, 20]: 1.2 (inactive)
fold change [5, 21]: 0.74
cell count [5, 22]: 1750
cell count [5, 23]: 1460
z-score [6, 24]: -0.14 (inactive)
z-score [6, 25]: -0.182
inhibition ([7]; at 0.5 µM, stronger effect = higher value): -4.37% (inactive)
inhibition ([7]; measured here: combination with BGB IC20, at 0.005 µM): -27.8%
inhibition ([7]; measured here: combination with BGB IC40, at 0.005 µM): -17.6%
inhibition ([7]; measured here: combination with BGB IC40, at 0.05 µM): -30.5%
inhibition ([7]; measured here: combination with cisplatin, at 0.5 µM, stronger effect = higher value): -36.3%
inhibition ([7]; measured here: combination with cisplatin, at 5 µM, stronger effect = higher value): 4.24%
inhibition ([8]; BGB combo, at 5 µM): 41.4%
inhibition ([8]; at 0.5 µM): -23.5% (inactive)
inhibition ([8]; cisplatin combo, at 5 µM): 48.1%
inhibition [8, 26]: -27.7%
inhibition [8, 27]: -18.1%
inhibition ([8]; single agent, at 5 µM): 62.5%
inhibition ([9]; BGB IC20 combo, at 0.005 µM): -11.5%
inhibition ([9]; BGB IC40 combo, at 0.005 µM): -22.2%
inhibition ([9]; BGB IC40 combo, at 0.05 µM): -11.5%
inhibition ([9]; at 0.5 µM): -22.6% (inactive)
inhibition ([9]; cisplatin combo, at 0.05 µM): -15.5%
inhibition ([9]; cisplatin combo, at 0.5 µM): -16.6%
inhibition ([9]; cisplatin combo, at 5 µM): -25.7%
inhibition ([9]; measured here: 5 uM single agent, at 5 µM): -8.29%
inhibition ([10]; at 0.5 µM): -12.9% (inactive)
inhibition ([10]; measured here: with BGB IC20, at 0.5 µM): -26.5%
inhibition ([10]; measured here: with BGB IC20, at 5 µM): 10.3%
inhibition ([10]; measured here: with cisplatin IC20, at 0.5 µM): -16.4%
inhibition ([10]; measured here: with cisplatin IC20, at 5 µM): 6%
inhibition ([10]; single agent, at 5 µM): 33.7%
inhibition ([11]; at 0.5 µM): -8.14% (inactive)
inhibition ([11]; measured here: BGB combination, at 0.5 µM): -8.98%
inhibition ([11]; measured here: BGB combination, at 5 µM): 10.1%
inhibition ([11]; measured here: cisplatin combination, at 0.5 µM): -20.8%
inhibition ([11]; measured here: cisplatin combination, at 5 µM): 21.8%
inhibition ([12]; at 0.5 µM): -6.16% (inactive)
inhibition ([12]; cisplatin combination, at 0.5 µM): -21.8%
inhibition ([12]; cisplatin combination, at 5 µM): -12.3%
inhibition ([12]; measured here: BGB IC40 combination 0.05 uM, at 0.05 µM): -42.3%
inhibition ([12]; single agent, at 5 µM): -40.8%
inhibition ([13]; at 0.5 µM): -2.53% (inactive)
inhibition ([13]; cisplatin combo, at 5 µM): -21%
inhibition ([13]; measured here: BGB IC40 combination, at 0.05 µM): -28.2%
inhibition ([13]; measured here: combination with cisplatin, at 0.5 µM): 2.14%
inhibition ([13]; single agent, at 5 µM): -32.9%
inhibition ([14]; at 0.5 µM): -31.5% (inactive)
inhibition [14, 26]: -17.6%
inhibition [14, 27]: -40.7%
inhibition ([14]; single agent, at 0.05 µM): -14.5%
inhibition ([14]; single agent, at 5 µM): 59.5%

CCc1ccc(C(=O)Nc2cc(CN3CCN(C)CC3)cc(C(F)(F)F)c2)cc1C#Cc1cnc2ccnn2c1
AC50 [1]: 14.8 µM (active)
AC50 [2]: 10.5 µM (active)
AC50 [3]: 7.43 µM (active)
AC50 [4]: 11.8 µM (active)
AC50 [15]: 16.6 µM (active)
AC50 [16]: 13.2 µM (active)
IC50 [17]: 14.8 µM (active)

Cc1ccc(S(=O)(=O)Nc2nc3ccccc3nc2Nc2ccc3nsnc3c2)cc1
outcome [1]: inactive
AC50 [2]: 0.512 µM (active)
outcome [18]: inactive
outcome [16]: inactive
outcome [17]: inactive
fold change [5, 20]: 0.883 (inactive)
fold change [5, 21]: 1.38
cell count [5, 22]: 3480
cell count [5, 23]: 3940
z-score [6, 24]: -0.561 (inactive)
z-score [6, 25]: 0.136
viability ([19]; at 0.000305 µM, OCI-C5x cells, with rucaparib 10 µM, 100% = cells with rucaparib alone): 107% (inactive)
viability ([19]; at 0.000305 µM, OCI-C5x cells, without rucaparib): 120% (inactive)
viability ([19]; at 0.000305 µM, OCI-P5x cells, with rucaparib 20 µM, 100% = cells with rucaparib alone): 124% (inactive)
viability ([19]; at 0.000305 µM, OCI-P5x cells, without rucaparib): 116% (inactive)
viability ([19]; at 0.00122 µM, OCI-C5x cells, with rucaparib 10 µM, 100% = cells with rucaparib alone): 122% (inactive)
viability ([19]; at 0.00122 µM, OCI-C5x cells, without rucaparib): 132% (inactive)
viability ([19]; at 0.00122 µM, OCI-P5x cells, with rucaparib 20 µM, 100% = cells with rucaparib alone): 131% (inactive)
viability ([19]; at 0.00122 µM, OCI-P5x cells, without rucaparib): 117% (inactive)
viability ([19]; at 0.00488 µM, OCI-C5x cells, with rucaparib 10 µM, 100% = cells with rucaparib alone): 112% (inactive)
viability ([19]; at 0.00488 µM, OCI-C5x cells, without rucaparib): 130% (inactive)
viability ([19]; at 0.00488 µM, OCI-P5x cells, with rucaparib 20 µM, 100% = cells with rucaparib alone): 125% (inactive)
viability ([19]; at 0.00488 µM, OCI-P5x cells, without rucaparib): 115% (inactive)
viability ([19]; at 0.0195 µM, OCI-C5x cells, with rucaparib 10 µM, 100% = cells with rucaparib alone): 123% (inactive)
viability ([19]; at 0.0195 µM, OCI-C5x cells, without rucaparib): 132% (inactive)
viability ([19]; at 0.0195 µM, OCI-P5x cells, with rucaparib 20 µM, 100% = cells with rucaparib alone): 120% (inactive)
viability ([19]; at 0.0195 µM, OCI-P5x cells, without rucaparib): 108% (inactive)
viability ([19]; at 0.0781 µM, OCI-C5x cells, with rucaparib 10 µM, 100% = cells with rucaparib alone): 122% (inactive)
viability ([19]; at 0.0781 µM, OCI-C5x cells, without rucaparib): 124% (inactive)
viability ([19]; at 0.0781 µM, OCI-P5x cells, with rucaparib 20 µM, 100% = cells with rucaparib alone): 125% (inactive)
viability ([19]; at 0.0781 µM, OCI-P5x cells, without rucaparib): 110% (inactive)
viability ([19]; at 0.313 µM, OCI-C5x cells, with rucaparib 10 µM, 100% = cells with rucaparib alone): 112% (inactive)
viability ([19]; at 0.313 µM, OCI-C5x cells, without rucaparib): 74.9% (active)
viability ([19]; at 0.313 µM, OCI-P5x cells, with rucaparib 20 µM, 100% = cells with rucaparib alone): 117% (inactive)
viability ([19]; at 0.313 µM, OCI-P5x cells, without rucaparib): 106% (inactive)
viability ([19]; at 1.25 µM, OCI-C5x cells, with rucaparib 10 µM, 100% = cells with rucaparib alone): 115% (inactive)
viability ([19]; at 1.25 µM, OCI-C5x cells, without rucaparib): 121% (inactive)
viability ([19]; at 1.25 µM, OCI-P5x cells, with rucaparib 20 µM, 100% = cells with rucaparib alone): 110% (inactive)
viability ([19]; at 1.25 µM, OCI-P5x cells, without rucaparib): 105% (inactive)
viability ([19]; at 5 µM, OCI-C5x cells, with rucaparib 10 µM, 100% = cells with rucaparib alone): 107% (inactive)
viability ([19]; at 5 µM, OCI-C5x cells, without rucaparib): 117% (inactive)
viability ([19]; at 5 µM, OCI-P5x cells, with rucaparib 20 µM, 100% = cells with rucaparib alone): 95.1% (active)
viability ([19]; at 5 µM, OCI-P5x cells, without rucaparib): 102% (inactive)
